Screening data deposited in PubChem BioAssay by National Center for Advancing Translational Sciences (NCATS).
This is a sample that favours compounds with a hit; in the whole collection about 3.8% have one here.
Nrf2 block = inhibitors of Nrf2 signaling | Potency, µM (highest dose often 46 µM), for inactives: at the top dose activity change, negative = inhibition, most hits filed as inhibitors | actives 2.1% (n = 360,000) | A549 ARE-Fluc reporter, luciferase luminescence, 18-24 h; also: % is scaled to controls: 0 for no effect and ±100 for the full control effect; nearly all actives have a fitted effect of over 60% in size
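A549 ARE_Fluc cells (5000/well, 5% FBS OPTI-MEM) pre-incubated 2 h, then treated with compounds 18-24 h at 37C/5% CO2 in concentration-response. CellTiter-Fluor viability read first; BugLite luciferase luminescence after 15 min at room temperature gives Nrf2 activity.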
TGFb inhibitor = inhibitors of TGF-b signaling. HepG2 CAGA-GFP TGF-b/SMAD3 reporter, GFP fluorescence, 18 h; TGF-beta stimulated, 500 pg/mL final. Potency, µM (series often up to 46.1 µM), inactives show at the highest dose activity, negative = inhibition, most hits filed as inhibitors. actives 1.2% (n = 410,000); also: % is scaled to controls: 0 for no effect and ±100 for the full control effect; nearly all actives have a fitted effect of over 65% in size
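Using HEPG2 CAGA-GFP reporter cells at 1000 cells/well, we pinned test compounds, stimulated with recombinant TGF-beta (500 pg/mL final) and measured total well GFP after 18 h.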
ATXN2 expr inh = inhibitors of ATXN2 expression. Potency, µM (top dose mostly 57 µM), without a hit: at the top dose activity change, negative = inhibition, most hits filed as inhibitors. actives 0.72% (n = 360,000). HEK-293 ATXN2-luciferase reporter, luminescence, 24 h; also: % is scaled to controls: 0 for no effect and ±100 for the full control effect; nearly all actives have a fitted effect of over 55% in size
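ATXN2-luciferase reporter cells (luciferase flanked by upstream and downstream ATXN2 gene portions) were treated 24 h at 37 °C with compounds at up to 57 uM. SteadyGlo luminescence gave expression; GF-AFC fluorescence gave viability.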
ATXN viability = viability counter-screen for ATXN expression inhibitors. Potency, µM (top dose mostly 56.7 µM), hits mostly cytotoxic. S2 cells (HEK-293 line with an ATXN2-luciferase reporter) viability, CellTiter-Fluor protease fluorescence, 24 h. actives 0.49% (n = 400,000); also: nearly all actives have a fitted effect of over 40% in size
HepG2 viability = HepG2 cytotoxicity, counter-screen for TGF-b inhibitors; AID 588856; Potency, µM (highest dose often 46.1 µM), for the others: at the highest dose activity change, negative = cytotoxicity, actives largely listed as cytotoxic; HepG2 CAGA-GFP viability, ATP luminescence, 18 h; actives 0.76% (n = 410,000)
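CellTiter-Glo luminescence gave cytotoxicity after 18 hours at 37 degrees C. The cells were HepG2 CAGA-GFP in 1% FBS DMEM, stimulated with 500 pg/mL TGF-beta after compound addition. %Activity was normalised to no-cell wells (complete cell-killing) and DMSO (no toxicity), and curves were fitted and classified.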
A549 tox-1 = A549 cytotoxicity, counter-screen for Nrf2 inhibitors; A549 ARE-Fluc cells, CellTiter-Fluor viability, 18-24 h; Potency, µM (titrated, usually from 46 µM), for the others: at the highest dose activity change, negative = cytotoxicity, actives largely listed as inhibitors; actives 0.16% (n = 390,000); AID 504648; also: % is scaled to controls: 0 for no effect and ±100 for the full control effect
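Cytotoxicity counterscreen: CellTiter-Fluor fluorescence was measured in A549 ARE_Fluc cells after 18-24 h of compound exposure in a concentration series. The subsequent BugLite luminescent read reports ARE-luciferase activity.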
FLuc enzyme inh = counter-screen for Nrf2 inhibitors: firefly luciferase enzyme inhibition; shares compounds with Nrf2 block; purified firefly luciferase, luminescence inhibition; Potency, µM (top dose mostly 57.5 µM), without a hit: at the highest dose activity change, negative = inhibition, most hits filed as inhibitors; actives 4% (n = 1,400); also: % is scaled to controls: 0 for no effect and ±100 for the full control effect; nearly all actives have a fitted effect of over 65% in size
Target sequence (P08659 whole entry, looked up): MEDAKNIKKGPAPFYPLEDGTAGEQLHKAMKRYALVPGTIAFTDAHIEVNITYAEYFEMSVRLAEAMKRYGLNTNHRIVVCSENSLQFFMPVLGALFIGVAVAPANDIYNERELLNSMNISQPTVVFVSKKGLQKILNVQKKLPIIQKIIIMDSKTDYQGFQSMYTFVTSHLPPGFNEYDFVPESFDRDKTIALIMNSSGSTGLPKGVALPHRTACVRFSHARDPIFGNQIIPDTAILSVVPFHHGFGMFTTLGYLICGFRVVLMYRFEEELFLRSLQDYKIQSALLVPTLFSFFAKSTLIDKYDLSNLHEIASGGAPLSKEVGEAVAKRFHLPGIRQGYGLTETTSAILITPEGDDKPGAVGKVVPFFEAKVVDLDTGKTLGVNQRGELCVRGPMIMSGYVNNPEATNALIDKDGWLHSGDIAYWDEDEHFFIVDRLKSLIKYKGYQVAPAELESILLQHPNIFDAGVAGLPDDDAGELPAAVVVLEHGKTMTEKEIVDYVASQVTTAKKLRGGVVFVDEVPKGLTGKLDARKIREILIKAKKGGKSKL
A549 tox-2 = counter-screen for Nrf2 inhibitors: cytotoxicity in A549 ARE cells. AID 720523. actives 2% (n = 1,400). A549 ARE-Fluc cells, cytotoxicity counterscreen. Potency, µM (series often up to 46.1 µM), for inactives: top-dose activity change, negative = cytotoxicity, most hits filed as inhibitors. shares compounds with Nrf2 block;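 also: cells exposed to compounds for 18 to 24 hours; % is scaled to controls: 0 for no effect and ±100 for the full control effect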
ARE-Fluc inh = Nrf2 inhibition confirmed, A549 ARE-luciferase; A549 ARE-firefly luciferase reporter, luminescence; actives 74% (n = 1,400); Potency, µM (doses to about 46.1 µM), for inactives: at the top dose activity change, negative = inhibition, usual class: inhibitors; shares compounds with Nrf2 block; also: % is scaled to controls: 0 for no effect and ±100 for the full control effect; nearly all actives have a fitted effect of over 65% in size
Starred values were filed as active, the others as inactive; i = inactive; ? = inconclusive; / = no result given; [ ] = dose if it differs, or a comment. Calls follow the shape of the dose curve; as a rule, active = well fitted curve in the direction sought with a large enough effect; inconclusive = small, poorly fitted or top-dose-only effect, or another doubt; inactive = no such curve, though single readings can be large; an effect the other way counts as inactive or inconclusive. Potency is read from the fitted curve at half-maximal effect.

SMILES	Nrf2 block	TGFb inhibitor	ATXN2 expr inh	ATXN viability	HepG2 viability	A549 tox-1	FLuc enzyme inh	A549 tox-2	ARE-Fluc inh
S=C(NCC1CCCO1)N1CCN(c2ccccc2)CC1 (centres undefined)	0.7%	-15.8%	-9.8%	i	-1.6%	0.2%	/	/	/
O=c1c2ccccc2sn1-c1ccc(S(=O)(=O)N2CCOCC2)cc1	?	-26.0%	/	/	-20.0%	9.5%	/	/	/
COc1cc(NC(=O)c2cc(C)on2)cc(C(=O)Nc2cccc(C(F)(F)F)c2)c1	?	?	?	?	-31.7%	?	/	/	/
CO/N=C/c1ccc(N2CCN(C(=O)c3ccc(Cl)cc3Cl)CC2)c([N+](=O)[O-])c1	6.51µM*	-22.7%	-31.3%	i	-12.2%	-28.1%	-0.8%	-22.3%	11.6µM*
CC(=O)Nc1ccc(-c2ccnc3c2CC(C(=O)Nc2cccc(C(C)=O)c2)O3)cc1 (centres undefined)	/	7.0%	3.3%	i	-4.0%	/	/	/	/
CC1CCCCN1S(=O)(=O)c1ccc(C(=O)Nc2nnc(-c3ccco3)o2)cc1 (centres undefined)	20.6µM*	?	?	i	-41.9%	?	/	/	/
CCN(CC)C(=O)C1CCCN(C(=O)c2cc(COc3cccc(OC)c3)on2)C1 (centres undefined)	10.2%	?	17.1%	i	-71.8%	1.6%	/	/	/
C[n+]1ccc(/C=C/c2c[nH]c3ccc(F)cc23)cc1	1.16µM*	84.1%	-18.1%	i	-17.0%	?	0.7%	?	1.84µM*
Cc1cnc(NC(=O)C2CC(=O)N(c3cccc(Cl)c3)C2)s1 (centres undefined)	2.06µM*	?	0.562µM*	?	1.78µM*	?	-0.1%	?	/
CCOC(=O)c1c(-c2ccco2)csc1N	-5.0%	-5.6%	-25.5%	i	-20.8%	?	/	/	/
CC(=O)C12OC(C)(C)OC1CC1C3CCC4=CC(=O)C=CC4(C)C3(F)C(O)CC12C (centres undefined)	0.0082µM*	11.1%	-13.2%	i	-0.9%	12.8%	0.2%	-11.8%	0.0065µM*
CC(C)c1ccccc1-n1c(SCC(=O)N2CCc3ccccc3C2)nc2ccccc2c1=O	8.2µM*	?	-35.4%	?	-1.0%	-15.8%	1.2%	?	16.4µM*
c1ccc2c(c1)CCN(c1ncnc3c1[nH]c1ccccc13)C2	5.8µM*	?	?	?	-60.8%	-25.2%	-24.4%	-10.2%	5.8µM*
COc1ccc(-c2nnc(Nc3ccc(OCC(N)=O)cc3)c3ccccc23)cc1	-4.8%	-10.9%	-12.1%	i	-21.0%	-4.4%	/	/	/
CCOc1ccc(CCN2C(=O)C(=O)N([C@@H](Cc3ccccc3)CN3CCC[C@@H]3CN3C(=O)C(=O)NC[C@@H]3Cc3ccc(O)cc3)C[C@@H]2Cc2ccccc2)cc1	/	-2.7%	3.4%	i	-1.8%	/	/	/	/
CC/C(=N/NC(=O)c1ccc2c(c1)OCO2)c1ccccc1O	5.17µM*	2.51µM*	/	?	-39.4%	-22.1%	10.7µM*	-8.5%	-15.5%
CC(C)CCOc1cccc(OCC(=O)Nc2ccncc2)c1	9.2µM*	0.0%	-26.2%	i	-10.4%	0.9%	-16.7%	-4.4%	3.66µM*
Cc1ccc2nc(C(F)(F)F)c(C#N)c(N)c2c1	3.66µM*	?	-36.3%	i	-4.3%	?	-12.1%	-26.0%	7.31µM*
CCn1c(/C=C/c2ccccc2)nc2ccccc21	?	-0.9%	55.9%	i	-60.5%	19.7%[1.84 µM]	/	/	/
Cc1cccc(NS(=O)(=O)c2ccc3c(c2)CC(C)N3C(=O)C2CCC2)c1C (centres undefined)	?	?	-20.9%	?	-6.8%	-3.9%	/	/	/
COc1ccc(CCNc2ncnc3sc(C)cc23)cc1OC	23.1µM*	-10.9%	?	i	-24.7%	-17.9%	/	/	/
c1ccc2sc(-n3cc(C4CCCCC4)nn3)nc2c1	/	/	69.1%	i	/	/	/	/	/
CCN(CC)S(=O)(=O)c1ccc(/C=C/C(=O)Nc2ccc(F)c(F)c2F)cc1	?	-23.7%	-16.8%	i	-22.4%	-4.3%	-10.0%	-5.5%	?
COc1ccc(CC(=O)NNC(=O)c2c(-c3ccccc3Cl)noc2C)cc1OC	2.8%	2.2%	-25.7%	i	-20.7%	5.0%	/	/	/
CN(CCOc1ccc(Cl)cc1)C(=O)c1cccc(S(=O)(=O)N2CCN(c3ccc(F)cc3)CC2)c1	4.11µM*	?	?	?	-2.6%	-19.2%	-1.4%	-14.7%	4.11µM*
SMILES	Nrf2 block	TGFb inhibitor	ATXN2 expr inh	ATXN viability	HepG2 viability	A549 tox-1	FLuc enzyme inh	A549 tox-2	ARE-Fluc inh
Cc1ccc(N2CC(NC(=O)C3CCCC3)CC2=O)cc1 (centres undefined)	/	2.5%	/	/	-6.5%	5.6%	/	/	/
CC(C)C(=O)Nc1cccc(-c2nc3ncccc3o2)c1	10.2%	-1.3%	13.4%	i	-13.3%	5.4%	/	/	/
CC1=C(C(=O)OC2CCCCC2)C(c2cccnc2)n2nnnc2N1 (centres undefined)	8.2µM*	?	-18.8%	i	-33.1%	-14.1%	3.9%	-16.2%	?
COc1cc([N+](=O)[O-])cc(/C=N/NC(=O)c2ccc(NC(=O)c3ccc(C)cc3)cc2)c1O	4.61µM*	?	?	?	-72.3%	?	-15.7%	?	6.51µM*
O=S(=O)(N/N=C1/CC(c2ccccc2)Oc2ccccc21)c1ccc(Br)cc1 (centres undefined)	8.2µM*	?	-2.4%	i	-17.0%	?	?	-7.1%	/
Cc1ccc2c(c1)[nH]c1c(N3CCN(Cc4ccccc4)CC3)ncnc12	8.2µM*	11.2µM*	8.91µM*	/	-70.1%	?	-29.1%	?	11.6µM*
